{"source": "PubChem BioAssay AID651909", "about": "(Vanderbilt Specialized Chemistry Center, 2012)", "biological_target": "Histone deacetylase 9 (Homo sapiens) (UniProt Q9UKV0)", "sequence (Q9UKV0 whole entry, looked up)": "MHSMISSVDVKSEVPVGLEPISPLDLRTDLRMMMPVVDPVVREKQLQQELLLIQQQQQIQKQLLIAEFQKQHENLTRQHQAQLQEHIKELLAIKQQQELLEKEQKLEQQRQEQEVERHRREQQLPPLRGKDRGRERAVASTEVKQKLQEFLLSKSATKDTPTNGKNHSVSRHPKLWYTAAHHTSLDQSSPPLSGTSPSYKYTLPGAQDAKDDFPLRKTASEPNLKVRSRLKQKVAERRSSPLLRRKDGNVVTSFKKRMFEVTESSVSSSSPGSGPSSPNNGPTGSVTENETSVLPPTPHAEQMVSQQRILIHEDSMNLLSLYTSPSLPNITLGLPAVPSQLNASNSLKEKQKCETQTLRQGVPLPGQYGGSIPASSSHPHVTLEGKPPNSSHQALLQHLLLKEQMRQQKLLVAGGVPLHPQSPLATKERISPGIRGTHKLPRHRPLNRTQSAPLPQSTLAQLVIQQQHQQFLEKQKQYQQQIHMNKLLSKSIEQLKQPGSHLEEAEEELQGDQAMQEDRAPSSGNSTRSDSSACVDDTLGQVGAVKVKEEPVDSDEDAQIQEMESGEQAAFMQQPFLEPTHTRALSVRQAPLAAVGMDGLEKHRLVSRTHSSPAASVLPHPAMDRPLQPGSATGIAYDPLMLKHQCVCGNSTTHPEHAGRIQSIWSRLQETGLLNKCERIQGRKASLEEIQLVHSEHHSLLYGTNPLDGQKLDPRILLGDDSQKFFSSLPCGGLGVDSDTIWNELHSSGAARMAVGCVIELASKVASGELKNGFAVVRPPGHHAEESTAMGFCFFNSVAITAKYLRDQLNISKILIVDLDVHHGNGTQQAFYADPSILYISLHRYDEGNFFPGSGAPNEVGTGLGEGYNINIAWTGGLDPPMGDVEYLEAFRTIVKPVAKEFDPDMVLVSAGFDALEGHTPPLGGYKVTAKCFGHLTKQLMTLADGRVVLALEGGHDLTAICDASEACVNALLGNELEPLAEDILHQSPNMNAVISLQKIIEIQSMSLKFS", "test": "HDAC9 deacetylase inhibition, profiling panel, selectivity assay for E-cadherin restoration project, biochemical, human (AID 651909)", "note": "Activity calls are given as the source filed them. The rule behind the calls is not given here."}
{"smiles": "O=C(NCCCNC(=O)c1ccc[nH]c1=O)c1cc(-c2ccccc2)on1", "values": [{"measurement": "outcome", "value": "inactive"}]}
